From PubChem BioAssay (Tox21) come the findings set out here.

The nature of test [1]: qHTS assay to identify small molecule antagonists of the peroxisome proliferator-activated receptor delta (PPARd) signaling pathway - cell viability counter screen (AID 743213). Also: nearly all actives have a fitted effect of over 50% in size. Also: potency is read from the fitted curve at half-maximal effect. In a few lines:
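PPARd-bla HEK293H cells (3000/well) got compound plus 300 nM L165041 agonist for 17 h at 37 C. Viability in the same wells came from CellTiter-Glo luminescence after 30 min at room temperature.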
Background: In qHTS, concentration-response curves come from the screen itself.

A short description of test [2]: qHTS assay to identify small molecule agonists of the farnesoid-X-receptor (FXR) signaling pathway - cell viability counter screen (AID 743218). Also: nearly all actives have a fitted effect of over 45% in size. In a few lines: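 Same-well cytotoxicity check on FXR-UAS-bla HEK 293T cells: 5 h attachment, 16 h compound at 37 C, CellTiter-Glo luminescence read at room temperature after 30 min.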
Test [3] in a line: qHTS assay to identify small molecule antagonists of the farnesoid-X-receptor (FXR) signaling pathway - cell viability counter screen (AID 743221; active = well fitted cell-killing curve with a large enough effect in the repeat runs, not every such curve was filed as active; also: nearly all actives have a fitted effect of over 50% in size). A digest of the protocol:
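HEK 293T FXR-bla cells, 5 h pre-incubation; compound + CDCA 50 uM final, 16 h, 37 C; beta-lactamase FRET read first, then CellTiter-Glo luminescence, 30 min RT.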

Test [4] deals with Vitamin D3 receptor (Homo sapiens) (UniProt P11473). The experiment in a line: qHTS assay to identify small molecule agonists of the vitamin D receptor (VDR) signaling pathway (AID 743222; calls by dose curve). A digest of the protocol: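 Using LiveBLAzer B/G FRET detection, agonism was scored in VDR-bla cells exposed overnight (16 h, 37C) to DMSO-dissolved compounds; substrate incubation was 2 h at room temperature.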
Sequence of Vitamin D3 receptor (Homo sapiens) (P11473 whole entry, looked up): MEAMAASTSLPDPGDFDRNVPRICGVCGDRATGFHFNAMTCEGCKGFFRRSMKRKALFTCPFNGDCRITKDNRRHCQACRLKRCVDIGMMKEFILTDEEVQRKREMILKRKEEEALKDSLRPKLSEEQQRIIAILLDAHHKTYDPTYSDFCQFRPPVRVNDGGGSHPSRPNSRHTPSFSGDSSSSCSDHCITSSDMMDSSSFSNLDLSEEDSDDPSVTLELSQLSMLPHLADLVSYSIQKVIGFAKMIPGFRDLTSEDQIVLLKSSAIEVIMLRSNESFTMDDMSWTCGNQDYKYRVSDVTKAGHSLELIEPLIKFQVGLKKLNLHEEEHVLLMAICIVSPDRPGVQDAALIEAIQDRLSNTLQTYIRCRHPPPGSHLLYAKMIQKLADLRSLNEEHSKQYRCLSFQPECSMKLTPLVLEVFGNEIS

Test [5] has the same target. The experiment in a line: qHTS assay to identify small molecule antagonists of the vitamin D receptor (VDR) signaling pathway (AID 743223; active = well fitted inhibition curve with a large enough effect in the signal ratio in the repeat runs, not every such curve was filed as active; the % refers to the signal ratio). A digest of the protocol: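 Beta-lactamase reporter read-out: FRET substrate fluorescence after 2 h at room temperature, following 16 h exposure of VDR-bla cells to test compound plus 3 nM (final) 1alpha,25-dihydroxyvitamin D3 agonist at 37C.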

Test [6] in a line: qHTS assay to identify small molecule agonists of the vitamin D receptor (VDR) signaling pathway - cell viability counter screen (AID 743224). Also: series mostly up to about 63 µM; nearly all actives have a fitted effect of over 50% in size. A digest of the protocol: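 Counter screen for cytotoxicity: VDR-bla cells at 2,000 cells/well, 16 h compound exposure, then CellTiter-Glo luminescence after the beta-lactamase measurement.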
The target of test [7] is Bile acid receptor (Homo sapiens) (UniProt Q96RI1). Put plainly: qHTS assay to identify small molecule agonists of the farnesoid-X-receptor (FXR) signaling pathway (AID 743220; active = well fitted activation curve with a large enough effect in the signal ratio in the repeat runs, not every such curve was filed as active; the % refers to the signal ratio). A digest of the protocol:
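FXR-UAS-bla HEK 293T cells carrying a UAS-driven beta-lactamase reporter were plated for 5 h at 37C/5% CO2, then exposed to DMSO-dissolved Tox21 10K compounds for 16 h at 37C. A LiveBLAzer B/G FRET substrate was loaded for 2 h at room temperature before fluorescence reading.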

For test [8] the target is unchanged. Put plainly: qHTS assay to identify small molecule antagonists of the farnesoid-X-receptor (FXR) signaling pathway (AID 743217; active = well fitted inhibition curve with a large enough effect in the signal ratio in the repeat runs, not every such curve was filed as active; the % refers to the signal ratio). In a few lines: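 Quantitative HTS, beta-lactamase reporter format: FXR-UAS-bla HEK 293T cells co-treated 16 h at 37 °C with compounds and 50 uM final chenodeoxycholic acid, then read by B/G FRET fluorescence.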

Results filed as inconclusive are left out. Active and inactive are the calls of the source. Unless noted, calls follow the shape of the dose curve; as a rule, active = well fitted curve in the direction sought with a large enough effect in the repeat runs; inconclusive = weak or mixed curves; inactive = no such curve, though single readings can be large; an effect the other way counts as inactive or inconclusive.

Sequence of Bile acid receptor (Homo sapiens) (Q96RI1 whole entry, looked up): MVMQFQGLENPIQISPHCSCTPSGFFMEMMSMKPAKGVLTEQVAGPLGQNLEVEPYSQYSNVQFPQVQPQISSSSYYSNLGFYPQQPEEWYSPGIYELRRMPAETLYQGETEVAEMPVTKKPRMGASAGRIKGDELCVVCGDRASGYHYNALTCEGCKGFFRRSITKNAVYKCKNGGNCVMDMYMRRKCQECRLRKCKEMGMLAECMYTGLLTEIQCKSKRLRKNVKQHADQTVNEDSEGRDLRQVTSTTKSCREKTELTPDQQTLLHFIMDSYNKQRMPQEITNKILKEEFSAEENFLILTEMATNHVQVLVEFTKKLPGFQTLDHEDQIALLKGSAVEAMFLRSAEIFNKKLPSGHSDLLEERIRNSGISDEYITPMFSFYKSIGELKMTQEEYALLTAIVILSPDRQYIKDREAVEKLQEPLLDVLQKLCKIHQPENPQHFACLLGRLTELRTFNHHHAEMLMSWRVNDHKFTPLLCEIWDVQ

In the case of `CCCCNc1cc(C(=O)O)cc(S(N)(=O)=O)c1Oc1ccccc1`, the Potency entry in test [1], in test [2] and in test [6] was “inactive” in each case. The molecule was called inactive in test [3], in test [4] and in test [5].
Consider `O=C1CCCCCCCCCCC(=O)OCCO1`, for which the Potency entry in test [1], in test [2] and in test [6] was “inactive” throughout. Besides, the call in test [3], in test [4] and in test [5] was inactive.
For `COC(=O)c1ccc(OC)cc1`, the Potency entry in test [1], in test [2] and in test [6] was “inactive” in each case. Moreover, the call in test [7] and in test [4] was inactive.
With `NC1=NCC2c3ccccc3Cc3ccccc3N12` (configuration not stated), the Potency entry in test [1], in test [2] and in test [6] was “inactive” throughout. For the same molecule, the molecule was called inactive in test [3] and in test [5].
As for `C1CCOC1`, the Potency entry in test [1] and in test [6] was “inactive” each time. Besides, the call in test [8], in test [7], in test [3], in test [4] and in test [5] was inactive.
On to `C=O`, for which the Potency entry in test [1], in test [2] and in test [6] was “inactive” each time. In addition, the molecule was called inactive in test [3], in test [4] and in test [5].
Regarding `CCCCNC(=S)NCCCC`, the Potency result in test [1] and in test [2] was “inactive” each time. Besides, the molecule was called inactive in test [3], in test [4] and in test [5].
Take `Oc1ccccc1F`: the Potency result in test [1], in test [2] and in test [6] was “inactive” in each case. The outcome in test [7], in test [3], in test [4] and in test [5] was inactive.
As to `Cc1c[nH]c(=S)[nH]c1=O`, the Potency in test [1] is 55.1 µM (active). The Potency entry in test [2] is “inactive”. The molecule was classed as inactive in test [3] and in test [5].
Regarding `CCC/C=C/CO`, the Potency result in test [1], in test [2] and in test [6] was “inactive” each time. Moreover, the molecule was called inactive in test [7], in test [3], in test [4] and in test [5].
Consider `CC1(O)CSC(C)(O)CS1` (configuration not stated), for which the Potency result in test [1] and in test [2] was “inactive” each time. The call in test [7] and in test [3] was inactive.
For the molecule `CC(C)NCC(O)COc1ccc(CCOCC2CC2)cc1` (configuration not stated), the Potency result in test [1], in test [2] and in test [6] was “inactive” each time. Also, the result in test [3], in test [4] and in test [5] was inactive.
Turning to `CC1=C2[C@H](/C=C(\C)C(=O)O)CC[C@@H](C)[C@H]2CC1`, the Potency result in test [1], in test [2] and in test [6] was “inactive” in each case. Moreover, the molecule was called inactive in test [8], in test [7] and in test [3].
Turning to `NC(=O)Cc1cccc(C(=O)c2ccccc2)c1N`, the Potency result in test [1] and in test [6] was “inactive” each time. For the same molecule, the call in test [8], in test [7], in test [4] and in test [5] was inactive.
In the case of `C=CCc1cc(OC)c(O)c(C(=O)NCCO)c1`, the Potency result in test [1], in test [2] and in test [6] was “inactive” throughout. For the same molecule, the outcome in test [8], in test [7], in test [4] and in test [5] was inactive.
With `Cc1ccc(C(C)C)cc1O`, the Potency result in test [1], in test [2] and in test [6] was “inactive” in each case. The result in test [3] and in test [4] was inactive.
For the molecule `Cc1ccccc1C(=O)Nc1ccc(C(=O)N2CCCC(O)c3cc(Cl)ccc32)c(C)c1` (configuration not stated), the Potency result in test [1] and in test [2] was “inactive” throughout. Further, the molecule was called inactive in test [7] and in test [4].
`O=c1oc2c(O)c(O)cc3c(=O)oc4c(O)c(O)cc1c4c23`: the Potency result in test [1] and in test [6] was “inactive” each time. For the same molecule, the outcome in test [8], in test [7], in test [4] and in test [5] was inactive.
Take `Cc1onc(-c2ccccc2)c1C(=O)Cl`: the Potency entry in test [1] and in test [6] was “inactive” in each case. Moreover, the molecule was called inactive in test [8], in test [7], in test [3] and in test [4].
With `CC(=O)O[C@H]1CC[C@@]2(C)C(=CC[C@@H]3[C@@H]2CC[C@]2(C)C(C(C)=O)=CC[C@@H]32)C1`, the Potency result in test [1], in test [2] and in test [6] was “inactive” throughout. Further, the molecule was classed as inactive in test [3], in test [4] and in test [5].
As for `CC(C)(C)c1ccc(OC(=O)c2ccccc2O)cc1`, the Potency entry in test [1] and in test [2] was “inactive” in each case. For the same molecule, the result in test [7], in test [3], in test [4] and in test [5] was inactive.
Take `CCCNC(C)C(=O)Nc1c(C)csc1C(=O)OC` (configuration not stated): the Potency entry in test [1], in test [2] and in test [6] was “inactive” in each case. Besides, the molecule was called inactive in test [3], in test [4] and in test [5].
On to `CCCCCCC`, for which the Potency result in test [1], in test [2] and in test [6] was “inactive” throughout. Besides, the call in test [8], in test [7] and in test [3] was inactive.
Regarding `COC(C)CCO` (configuration not stated), the Potency entry in test [1], in test [2] and in test [6] was “inactive” throughout. The molecule was called inactive in test [3], in test [4] and in test [5].
Regarding `C=CC1CO1` (configuration not stated), the Potency entry in test [1], in test [2] and in test [6] was “inactive” each time. Moreover, the result in test [3] and in test [4] was inactive.
Regarding `c1ccc(CN(CC2=NCCN2)c2ccccc2)cc1`, the Potency result in test [1], in test [2] and in test [6] was “inactive” each time. Also, the molecule was classed as inactive in test [3] and in test [4].
Regarding `CCc1nnc(NS(=O)(=O)c2ccc(N)cc2)s1`, the Potency entry in test [1], in test [2] and in test [6] was “inactive” in each case. Moreover, the molecule was called inactive in test [7], in test [3], in test [4] and in test [5].
On to `CC(C)CCCCCCc1ccc(OCCOCCO)cc1`, for which the Potency entry in test [1], in test [2] and in test [6] was “inactive” throughout. Moreover, the molecule was classed as inactive in test [3].
On to `OCCN(CCO)c1ccccc1`, for which the Potency entry in test [1], in test [2] and in test [6] was “inactive” in each case. In addition, the molecule was called inactive in test [7], in test [3], in test [4] and in test [5].
In the case of `CCCCc1ccc2nc(NC(=O)OC)[nH]c2c1`, the Potency entry in test [1], in test [2] and in test [6] was “inactive” in each case. Moreover, the molecule was classed as inactive in test [7], in test [3] and in test [4].
`CCCCCOc1ccc(C2SC(=O)NC2=O)cc1OCC` (configuration not stated): the Potency entry in test [1] and in test [2] was “inactive” throughout. Also, the result in test [3] and in test [5] was inactive.
In the case of `ClC(Cl)Cl`, the Potency entry in test [1], in test [2] and in test [6] was “inactive” each time. Further, the call in test [8], in test [7], in test [3] and in test [5] was inactive.
For the molecule `OCc1ccccc1O`, the Potency entry in test [1], in test [2] and in test [6] was “inactive” throughout. In addition, the result in test [8], in test [3], in test [4] and in test [5] was inactive.
For `C=CCCCCCCCCO`, the Potency entry in test [1], in test [2] and in test [6] was “inactive” throughout. In addition, in test [3], the molecule was called inactive.
Turning to `CN1C(=O)CC(c2ccccc2)C1=O` (configuration not stated), the Potency result in test [1], in test [2] and in test [6] was “inactive” each time. Also, the molecule was called inactive in test [7] and in test [3].
Consider `CCN1CC(CCN2CCOCC2)C(c2ccccc2)(c2ccccc2)C1=O` (configuration not stated), for which the Potency entry in test [1], in test [2] and in test [6] was “inactive” each time. Further, the call in test [7], in test [3] and in test [4] was inactive.
Regarding `CC(C)C(=O)OCC(C)(C)C(O)C(C)C` (configuration not stated), the Potency result in test [1] and in test [6] was “inactive” each time. Further, the result in test [8], in test [7], in test [3], in test [4] and in test [5] was inactive.
